Screening results deposited in PubChem BioAssay by National Center for Advancing Translational Sciences (NCATS).
HCMV antiviral = qHTS Assay for inhibitors of the human cytomegalovirus (HCMV); activity change, negative = inhibition, % at 57.5 µM; HFF cells, HCMV-luciferase reporter, 72 h; stronger effect = lower value; hit rate 4.5% among 410,000; in the data active means activity change below about -60%; inconclusive means no clear call, values can overlap the other calls; inactive means above about -39%
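Screen run at 2 compound doses on HFFs infected with reporter HCMV, MOI 1 PFU/cell. Luciferase activity from cell lysates at 72 h post infection gave inhibition relative to buffer-only and Salinomycin wells.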
Cycloheximide cs = Cycloheximide Counterscreen for Small Molecule Inhibitors of Shiga Toxin. cell reporter, cycloheximide protein synthesis inhibition counterscreen. max response, %. hit rate 12% among 300,000; in the data active means max response mostly above about 13%, no sharp cut-off; inactive means mostly below about 14%; further: read at 38.3 µM for the half of the compounds with a filed dose
Pf growth 48h = Primary qHTS for delayed death inhibitors of the malarial parasite plastid, 48 hour incubation; hit rate 5.9% among 310,000; AID 504832, 2011; Potency, µM (top dose mostly 28.7 µM), actives largely listed as inhibitors; P. falciparum luciferase growth in erythrocytes, 48 h
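First compound was added to culture medium, then infected red cells at 0.1% parasitemia and 2% hematocrit (final). After incubation at 37 C under 5% CO2, luciferase detection reagent was dispensed and light output recorded.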
Pf growth 96h = Primary qHTS for delayed death inhibitors of the malarial parasite plastid, 96 hour incubation | P. falciparum luciferase reporter growth, 96 h | Potency, µM (highest dose often 28.7 µM), actives largely listed as inhibitors | hit rate 6.9% among 320,000 | AID 504834, 2011
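Erythrocytes infected with luciferase-expressing P. falciparum were dispensed at 2% hematocrit and 0.05% parasitemia (final), then incubated with compounds 96 hours at 37 C in 5% CO2. Luminescence after detection reagent addition reported growth.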
Shiga inhibitor = A qHTS for Small Molecule Inhibitors of Shiga Toxin | Vero cells, Shiga toxin protein synthesis inhibition reporter | inhibition, % at 38.7 µM | hit rate 9.2% among 290,000 | AID 2315, 2010; in the data active means inhibition mostly above about 28%, no sharp cut-off; inactive means mostly below about 43%
A number is an active result; n = inactive; u = inconclusive; x = not tested or not shown; + = active, no number. This is a sample that favours compounds with a hit; in the whole collection about 20% have one here. Unless noted, the call rests on the fitted dose curve; in most records, active means well fitted inhibition curve with a large enough effect; inconclusive means small, poorly fitted or top-dose-only effect, or another doubt; inactive means no such curve, though single readings can be large or run the other way.

SMILES	HCMV antiviral	Cycloheximide cs	Pf growth 48h	Pf growth 96h	Shiga inhibitor
CCn1nnnc1SCC(=O)c1ccc2c(c1)OCCO2	n	52	n	n	113
O=C(CSc1ccc(-c2ccc(F)cc2)nn1)N1CCCCC1	n	n	n	n	49
O=C(N/N=C/c1cc(Br)c(Br)o1)c1cccnc1	n	n	n	13µM	n
Nc1nc(SCC(=O)Nc2ccccc2)nc2nc3c(cc12)CCCC3	n	17	n	n	63
CCOC(=O)N1CCN(C(=O)Cc2ccc(-n3c(=O)[nH]c4ccccc4c3=O)cc2)CC1	n	n	n	9.3µM	n
Clc1ccc(SCc2nc3ccccc3[nH]2)cc1	n	49	n	n	+
CC1(C)Cc2nc3nc(SCC(=O)NCCc4ccccc4)n(-c4ccccc4)c(=O)c3cc2CO1	n	n	u	4.1µM	n
COC(=O)n1ccc(C(=O)Nc2ccccc2F)n1	n	27	n	u	n
c1ccc2[nH]c(CN3CCN(c4ncnc5c4oc4ccccc45)CC3)nc2c1	n	n	u	n	n
O=C(Nc1ccncc1)c1cn(-c2ccccc2)nc1-c1cccs1	n	44.2	x	2.94µM	n
CC(=O)n1cc([C@@H]2C=C(C(=O)Nc3ccccc3)O[C@H](OCCCCO)C2)c2ccccc21	n	n	u	u	24
CC(=O)c1sc(NC(=O)C2(F)C(F)(F)C(F)(F)C(F)(F)C(F)(F)C2(F)F)nc1C	-98.4	n	8.28µM	n	n
COc1ccc(CN(CCc2ccccc2)Cc2ccccc2)cc1OC	n	n	8.3µM	u	n
Cc1cc(C)n(CC(=O)NNC(=O)c2ccc(NC(=O)CC#N)cc2)n1	n	x	n	n	x
O=C(Nc1ccc(C(=O)NCCCN2CCN(c3ccc(F)cc3)CC2)cc1)C1=CSCCO1	n	n	u	12µM	n
Fc1ccccc1Oc1nc(-c2ccncc2)nc2ccccc12	n	n	u	3.3µM	n
C=C(C)COc1ccc(-c2n[nH]c(C)c2-c2ccc(OC)cc2)c(O)c1	-106	n	u	3.7µM	n
CC(=O)N[C@@H](Cc1ccc(O)cc1)C(=O)N[C@H](C(=O)N[C@@H](C)C(=O)N[C@H](C#N)CC(=O)O)C(C)C	x	x	n	n	x
Cn1c(=O)c2cc(C(=O)Nc3cccc(C#N)c3)sc2c2ccccc21	n	x	x	x	x
Cc1ccc(CN2CCN(/N=C/c3cc(Br)ccc3O)CC2)cc1	n	n	n	n	n
Cc1cc(C)cc(N2C(=O)CSC2c2cccs2)c1 (configuration not stated)	n	n	u	n	n
COc1ccccc1NC(=O)CCSc1nc(C)cc(C)n1	u	n	n	u	n
S=C(NC1CCCCC1)N1CCc2[nH]c3ccccc3c2C1	n	n	u	u	44
O=C(NCCSCc1ccco1)Nc1ccc(Cl)cc1	n	29	n	x	101
C[n+]1cc[nH]c1SCC(=O)c1ccc(Cl)cc1	n	31.1	n	n	n
SMILES	HCMV antiviral	Cycloheximide cs	Pf growth 48h	Pf growth 96h	Shiga inhibitor
Cc1ccc(Nc2cc(C)nc(-c3ccccc3O)n2)cc1	n	29	x	n	95
COc1ccc(NC(=O)Nc2nnc(-c3ccco3)s2)cc1	n	34	n	n	59
Cc1ccc(C)c(-c2csc(-c3cccnc3)n2)c1	n	21	u	u	x
Cc1cc(=O)n(Cc2ccccc2Cl)c2c1c(C)nn2-c1ccccc1	n	x	x	x	x
CC(/C=N/NC(=O)c1nnn(-c2nonc2N)c1C(C)C)=C\c1ccco1	n	40	n	n	n
Clc1ncnc2c1oc1ccccc12	n	37	n	u	+
O=C(O)CN=C1NC2(CCCCC2)Cc2ccccc21	n	n	n	u	n
Cc1ccc(-c2nc(NC(=O)c3cc(C(C)(C)C)nn3C)sc2C)cc1Cl	-61	n	1.9µM	2.1µM	n
COc1ccc(N/C=C/C(=O)c2ccccc2)cc1	n	n	n	n	x
Cc1ccc2nc(SCC3CCCCO3)[nH]c2c1 (configuration not stated)	n	30	n	n	44
COc1ccc(C(=O)N2CCC(N3CCN(c4ccccc4)CC3)CC2)cc1OC	n	n	n	n	n
COc1cccc(-c2n[nH]c(=S)n2Cc2ccco2)c1	n	n	n	n	n
Clc1cccc(N/N=C/c2ccc(N3CCOCC3)s2)c1	-83	23	u	u	n
CCOC(=O)c1c(NC(=O)CSc2nnc(-c3c[nH]c4ccccc34)n2CCOC)sc2c1CCCCC2	-67	n	u	9.3µM	n
Cc1ccc(CNC(=O)CSCc2nc(-c3ccc(Cl)cc3)oc2C)cc1	n	x	x	x	x
CCN(C(=O)[C@@H]1CCCN1C(=O)c1cccs1)c1nc2cc(Cl)ccc2s1	n	18	n	n	n
CN(Cc1cccc(Cl)c1Cl)C(=O)c1ccc(NC(=O)CC#N)cc1	n	n	n	14.7µM	n
COc1ccc(C(=O)N2CCC(C(=O)Nc3ccccc3Cl)CC2)cc1	n	x	x	x	x
COc1ccccc1N1CCN(S(=O)(=O)CCNC(=O)C(c2ccccc2)c2ccccc2)CC1	n	x	x	x	x
Cc1cccnc1NC(=O)Nc1cccc(F)c1	n	x	x	x	x
O=C(C(=O)N1CCCC1)c1c(-c2ccccc2)[nH]c2ccccc12	n	n	x	n	n
CCOC(=O)c1nn(-c2ccc(C)cc2)cc1O	n	55	x	n	76
CCCC(=O)Nc1nc(C)c(C(C)=O)s1	n	n	n	n	n
CC(=O)c1ccc(N2CCN(c3ccc(C(N)=O)cc3[N+](=O)[O-])CC2)cc1	u	n	n	n	n
COc1ccc(OC)c(S(=O)(=O)Nc2cccc3c(O)cccc23)c1	n	x	x	x	x
SMILES	HCMV antiviral	Cycloheximide cs	Pf growth 48h	Pf growth 96h	Shiga inhibitor
CCOC(=O)C1C(c2ccc(C(=O)O)cc2)NC(=O)NC1(O)C(F)(F)F (configuration not stated)	-72	n	n	n	n
CCOC(=O)c1ccc(NC(=O)C2Cc3ccccc3C(=O)O2)cc1 (configuration not stated)	n	x	x	x	x
Cc1nn(C)cc1CN(C)S(=O)(=O)c1cccc([N+](=O)[O-])c1	n	n	n	n	n
Cc1ccc(C)c(N2CCN(C(=O)C3CCN(c4nnc(N5CCCC5=O)s4)CC3)CC2)c1	n	n	x	n	n
CCCc1nc2ccc(NC(=O)c3cccs3)cc2c(=O)n1Cc1ccccc1Cl	u	n	1.9µM	u	n
COc1ccc(NC(=O)c2cc3ccccc3o2)cc1OC	n	45	n	u	62
COc1ccc(CC(=O)N/N=C(\C)CC(=O)Nc2ccc(N(C)C)cc2)cc1OC	n	n	u	n	n
